# Laboratory results: paper PMC7862700, “An all-to-all approach to the identification of sequence-specific readers for epigenetic DNA modifications on cytosine”
# Key:
# Assay in all cases: DAPPL (digital affinity profiling via proximity ligation, sequencing); 10 mM Tris-HCl pH 7.5, 50 mM NaCl, 1 mM DTT, 4% glycerol, room temperature, 30 min; GST-TFs on glutathione beads, 16-mer random dsDNA library, 0.1% formaldehyde crosslink after washing; high values mean tight binding
# [1] = target: T1, FLI1 (Homo sapiens, UniProt Q01543 1-452); details: protein: recombinant; tags: N-terminal GST; dsDNA, one strand shown
# T1 sequence: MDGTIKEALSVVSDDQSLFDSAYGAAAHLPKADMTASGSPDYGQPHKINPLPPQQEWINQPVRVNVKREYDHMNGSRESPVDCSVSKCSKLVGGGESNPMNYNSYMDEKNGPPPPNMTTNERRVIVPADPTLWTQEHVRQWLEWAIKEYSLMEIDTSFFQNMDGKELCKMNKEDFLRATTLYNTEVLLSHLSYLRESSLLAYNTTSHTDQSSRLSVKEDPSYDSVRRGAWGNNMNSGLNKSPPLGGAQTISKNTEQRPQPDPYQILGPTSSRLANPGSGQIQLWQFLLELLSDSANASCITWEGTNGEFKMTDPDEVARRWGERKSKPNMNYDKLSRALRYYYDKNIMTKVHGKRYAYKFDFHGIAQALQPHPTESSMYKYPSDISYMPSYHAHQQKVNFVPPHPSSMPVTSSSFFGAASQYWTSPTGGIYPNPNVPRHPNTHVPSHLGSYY
# How it was run: (§1)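 Sequencing on an Illumina NextSeq500 followed washing, crosslinking with 0.1% formaldehyde, proximity ligation (BsaI/T4 ligase, 1 h, 37 °C) and PCR amplification of pools that had been incubated for 30 min at room temperature with 200 nmole of a random double-stranded 16-mer DNA library in Tris/NaCl/DTT/glycerol buffer. Each pool held DNA-barcoded human transcription factors, expressed in yeast as GST fusions and captured on glutathione beads, plus a tag-only sample. Binding signal is a hexamer's read frequency for a factor divided by its frequency in the tag-only sample.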
# [2] = target: T2, ELK1 (Homo sapiens, UniProt P19419 1-428); details: protein: recombinant; tags: N-terminal GST; dsDNA, one strand shown
# T2 sequence: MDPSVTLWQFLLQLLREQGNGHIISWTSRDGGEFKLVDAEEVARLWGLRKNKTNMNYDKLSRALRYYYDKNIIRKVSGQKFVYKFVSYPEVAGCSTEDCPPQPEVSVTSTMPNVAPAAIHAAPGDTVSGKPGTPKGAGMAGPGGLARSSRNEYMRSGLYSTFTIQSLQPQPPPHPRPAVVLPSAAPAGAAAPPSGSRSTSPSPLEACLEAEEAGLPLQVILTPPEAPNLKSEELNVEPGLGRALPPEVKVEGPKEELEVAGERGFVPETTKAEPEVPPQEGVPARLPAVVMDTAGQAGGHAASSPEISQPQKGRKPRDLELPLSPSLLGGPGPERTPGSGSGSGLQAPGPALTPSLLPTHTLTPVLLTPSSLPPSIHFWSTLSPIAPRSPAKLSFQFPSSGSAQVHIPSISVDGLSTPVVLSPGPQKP
# How it was run: as §1
# [3] = target: T3, GABPA (Homo sapiens, UniProt Q06546 1-454); details: protein: recombinant; tags: N-terminal GST; dsDNA, one strand shown
# T3 sequence: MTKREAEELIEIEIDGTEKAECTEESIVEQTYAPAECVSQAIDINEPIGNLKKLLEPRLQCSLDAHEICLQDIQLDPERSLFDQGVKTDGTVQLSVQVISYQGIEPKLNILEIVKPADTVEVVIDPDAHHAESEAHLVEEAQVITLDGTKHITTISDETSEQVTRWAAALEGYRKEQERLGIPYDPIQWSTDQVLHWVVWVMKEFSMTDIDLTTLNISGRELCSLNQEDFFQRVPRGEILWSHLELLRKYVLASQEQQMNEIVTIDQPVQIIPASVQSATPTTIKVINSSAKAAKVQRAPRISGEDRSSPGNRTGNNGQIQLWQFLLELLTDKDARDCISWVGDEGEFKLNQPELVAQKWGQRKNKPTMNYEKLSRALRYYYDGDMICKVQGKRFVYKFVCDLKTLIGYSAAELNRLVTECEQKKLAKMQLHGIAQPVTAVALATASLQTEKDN
# How it was run: as §1
# [4] = target: T4, ERG (Homo sapiens, UniProt P11308 1-479); details: protein: recombinant; tags: N-terminal GST; dsDNA, one strand shown
# T4 sequence: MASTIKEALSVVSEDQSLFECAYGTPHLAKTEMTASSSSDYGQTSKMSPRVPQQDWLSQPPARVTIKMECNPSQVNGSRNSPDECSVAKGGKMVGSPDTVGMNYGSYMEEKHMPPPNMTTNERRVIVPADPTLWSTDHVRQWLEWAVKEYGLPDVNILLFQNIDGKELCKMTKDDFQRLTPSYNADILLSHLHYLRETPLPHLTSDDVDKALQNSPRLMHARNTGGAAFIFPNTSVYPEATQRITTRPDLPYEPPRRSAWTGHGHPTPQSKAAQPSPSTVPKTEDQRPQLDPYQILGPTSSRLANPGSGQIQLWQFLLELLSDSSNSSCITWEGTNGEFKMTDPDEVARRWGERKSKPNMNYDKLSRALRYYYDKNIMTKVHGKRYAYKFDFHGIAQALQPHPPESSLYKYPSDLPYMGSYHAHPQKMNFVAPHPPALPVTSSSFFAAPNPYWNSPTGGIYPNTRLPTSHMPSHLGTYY
# How it was run: as §1
# [5] = target: ELF1 (Homo sapiens, UniProt P32519 1-619); details: protein: recombinant; tags: N-terminal GST; dsDNA, one strand shown
# How it was run: as §1
# [6] = target: T5, EHF (Homo sapiens, UniProt Q9NZC4 1-300); details: protein: recombinant; tags: N-terminal GST; dsDNA, one strand shown
# T5 sequence: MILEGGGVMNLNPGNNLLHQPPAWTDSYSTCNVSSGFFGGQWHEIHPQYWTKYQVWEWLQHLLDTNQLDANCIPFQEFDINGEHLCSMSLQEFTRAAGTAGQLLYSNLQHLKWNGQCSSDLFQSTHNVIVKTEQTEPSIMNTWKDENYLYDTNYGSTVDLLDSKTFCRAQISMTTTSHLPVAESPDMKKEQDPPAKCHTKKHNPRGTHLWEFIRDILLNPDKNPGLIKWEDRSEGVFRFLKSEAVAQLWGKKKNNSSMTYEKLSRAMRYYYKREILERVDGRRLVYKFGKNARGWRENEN
# How it was run: as §1
# [7] = target: SPI1 (Homo sapiens, UniProt P17947 1-270); details: protein: recombinant; tags: N-terminal GST; dsDNA, one strand shown
# How it was run: as §1
# [8] = target: SPIB (Homo sapiens, UniProt Q01892 1-262); details: protein: recombinant; tags: N-terminal GST; dsDNA, one strand shown
# How it was run: as §1
# [9] = target: T6, ELK3 (Homo sapiens, UniProt P41970 1-407); details: protein: recombinant; tags: N-terminal GST; dsDNA, one strand shown
# T6 sequence: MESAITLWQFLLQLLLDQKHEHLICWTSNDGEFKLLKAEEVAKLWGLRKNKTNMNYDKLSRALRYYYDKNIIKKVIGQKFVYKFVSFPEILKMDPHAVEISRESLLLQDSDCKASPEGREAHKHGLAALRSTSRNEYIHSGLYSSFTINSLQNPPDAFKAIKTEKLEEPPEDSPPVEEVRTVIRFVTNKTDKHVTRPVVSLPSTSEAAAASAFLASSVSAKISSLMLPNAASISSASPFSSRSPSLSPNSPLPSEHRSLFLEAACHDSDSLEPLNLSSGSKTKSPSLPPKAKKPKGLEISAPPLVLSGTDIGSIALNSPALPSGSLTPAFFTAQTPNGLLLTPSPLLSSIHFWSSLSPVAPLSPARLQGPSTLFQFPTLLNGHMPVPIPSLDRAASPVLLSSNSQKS
# How it was run: as §1
# [10] = target: T7, FEV (Homo sapiens, UniProt Q99581 1-238); details: protein: recombinant; tags: N-terminal GST; dsDNA, one strand shown
# T7 sequence: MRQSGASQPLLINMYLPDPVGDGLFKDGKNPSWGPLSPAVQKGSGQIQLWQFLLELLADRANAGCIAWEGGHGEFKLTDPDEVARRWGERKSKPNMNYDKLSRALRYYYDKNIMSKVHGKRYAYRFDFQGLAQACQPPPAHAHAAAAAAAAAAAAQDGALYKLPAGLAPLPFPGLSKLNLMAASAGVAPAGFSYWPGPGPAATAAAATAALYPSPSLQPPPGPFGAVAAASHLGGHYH
# How it was run: as §1
# [11] = target: ETV5 (Homo sapiens, UniProt P41161 1-510); details: protein: recombinant; tags: N-terminal GST; dsDNA, one strand shown
# How it was run: as §1
# [12] = target: HSF1 (Homo sapiens, UniProt Q00613 1-529); details: protein: recombinant; tags: N-terminal GST; chain copies: 3; dsDNA, one strand shown
# How it was run: as §1
# [13] = target: T8, SPIC (Homo sapiens, UniProt Q8N5J4 1-248); details: protein: recombinant; tags: N-terminal GST; dsDNA, one strand shown
# T8 sequence: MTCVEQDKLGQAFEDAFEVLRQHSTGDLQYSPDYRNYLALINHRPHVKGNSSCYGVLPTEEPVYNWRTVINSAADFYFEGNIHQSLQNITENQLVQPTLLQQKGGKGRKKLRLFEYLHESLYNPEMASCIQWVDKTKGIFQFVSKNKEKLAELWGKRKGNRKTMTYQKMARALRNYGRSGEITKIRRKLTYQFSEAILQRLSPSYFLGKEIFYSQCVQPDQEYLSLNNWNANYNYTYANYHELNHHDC
# How it was run: as §1
# [14] = target: ELF4 (Homo sapiens, UniProt Q99607 1-663); details: protein: recombinant; tags: N-terminal GST; dsDNA, one strand shown
# How it was run: as §1
# [15] = target: T9, ELK4 (Homo sapiens, UniProt P28324-2 1-405); details: protein: recombinant; tags: N-terminal GST; dsDNA, one strand shown
# T9 sequence: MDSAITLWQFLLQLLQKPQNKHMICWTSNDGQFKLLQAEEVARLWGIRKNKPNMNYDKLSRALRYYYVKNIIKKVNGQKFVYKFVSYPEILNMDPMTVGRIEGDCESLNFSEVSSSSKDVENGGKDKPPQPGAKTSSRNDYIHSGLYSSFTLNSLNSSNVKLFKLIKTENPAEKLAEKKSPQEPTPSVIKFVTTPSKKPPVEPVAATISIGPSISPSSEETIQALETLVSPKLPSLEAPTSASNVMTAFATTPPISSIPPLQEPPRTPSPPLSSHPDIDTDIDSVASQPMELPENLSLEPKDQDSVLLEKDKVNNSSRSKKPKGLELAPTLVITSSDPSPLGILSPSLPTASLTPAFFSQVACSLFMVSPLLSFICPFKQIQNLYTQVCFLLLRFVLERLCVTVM
# How it was run: as §1
# [16] = target: T10, ETV2 (Homo sapiens, UniProt O00321 1-342); details: protein: recombinant; tags: N-terminal GST; dsDNA, one strand shown
# T10 sequence: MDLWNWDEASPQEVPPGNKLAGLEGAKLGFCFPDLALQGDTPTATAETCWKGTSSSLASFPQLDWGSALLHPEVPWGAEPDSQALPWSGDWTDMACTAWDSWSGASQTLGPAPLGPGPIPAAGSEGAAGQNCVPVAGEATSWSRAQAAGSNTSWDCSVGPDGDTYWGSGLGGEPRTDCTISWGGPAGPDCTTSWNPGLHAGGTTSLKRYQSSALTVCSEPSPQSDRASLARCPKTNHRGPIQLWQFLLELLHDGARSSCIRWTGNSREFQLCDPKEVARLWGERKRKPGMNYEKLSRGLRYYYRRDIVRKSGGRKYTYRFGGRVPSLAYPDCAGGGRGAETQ
# How it was run: as §1
# [17] = target: T11, ELF3 (Homo sapiens, UniProt P78545 1-371); details: protein: recombinant; tags: N-terminal GST; dsDNA, one strand shown
# T11 sequence: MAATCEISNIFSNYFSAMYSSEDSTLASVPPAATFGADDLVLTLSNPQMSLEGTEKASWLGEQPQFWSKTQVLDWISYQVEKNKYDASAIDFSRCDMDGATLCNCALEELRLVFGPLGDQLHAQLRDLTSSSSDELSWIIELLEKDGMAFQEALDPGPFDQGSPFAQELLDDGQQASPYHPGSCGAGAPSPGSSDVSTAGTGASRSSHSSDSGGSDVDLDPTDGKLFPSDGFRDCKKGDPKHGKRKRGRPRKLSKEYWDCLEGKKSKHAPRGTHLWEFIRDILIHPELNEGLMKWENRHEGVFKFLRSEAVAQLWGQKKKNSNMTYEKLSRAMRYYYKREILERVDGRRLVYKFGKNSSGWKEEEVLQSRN
# How it was run: as §1
# [18] = target: CRX (Homo sapiens, UniProt O43186 1-299); details: protein: recombinant; tags: N-terminal GST; dsDNA, one strand shown
# How it was run: as §1
# [19] = target: ETV1 (Homo sapiens, UniProt P50549 1-477); details: protein: recombinant; tags: N-terminal GST; dsDNA, one strand shown
# How it was run: as §1
# Chain of ELF4 (Q99607 whole entry): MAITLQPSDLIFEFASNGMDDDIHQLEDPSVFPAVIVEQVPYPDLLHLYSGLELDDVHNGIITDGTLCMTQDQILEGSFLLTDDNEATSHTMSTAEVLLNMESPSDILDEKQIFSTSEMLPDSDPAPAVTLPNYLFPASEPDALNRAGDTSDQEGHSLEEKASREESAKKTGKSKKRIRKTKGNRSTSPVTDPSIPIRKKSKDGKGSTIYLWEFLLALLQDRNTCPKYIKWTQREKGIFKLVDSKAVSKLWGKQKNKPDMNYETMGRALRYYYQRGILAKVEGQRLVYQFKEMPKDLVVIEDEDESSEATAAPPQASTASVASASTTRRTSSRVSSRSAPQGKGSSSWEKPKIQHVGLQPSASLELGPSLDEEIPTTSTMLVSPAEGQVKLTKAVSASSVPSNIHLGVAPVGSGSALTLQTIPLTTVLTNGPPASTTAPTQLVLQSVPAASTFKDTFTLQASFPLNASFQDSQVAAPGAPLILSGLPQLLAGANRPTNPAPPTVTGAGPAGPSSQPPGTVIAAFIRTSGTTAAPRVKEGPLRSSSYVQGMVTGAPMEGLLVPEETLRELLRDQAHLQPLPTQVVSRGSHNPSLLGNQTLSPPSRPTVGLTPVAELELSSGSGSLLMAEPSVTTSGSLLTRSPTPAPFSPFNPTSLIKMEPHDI
# Chain of ETV1 (P50549 whole entry): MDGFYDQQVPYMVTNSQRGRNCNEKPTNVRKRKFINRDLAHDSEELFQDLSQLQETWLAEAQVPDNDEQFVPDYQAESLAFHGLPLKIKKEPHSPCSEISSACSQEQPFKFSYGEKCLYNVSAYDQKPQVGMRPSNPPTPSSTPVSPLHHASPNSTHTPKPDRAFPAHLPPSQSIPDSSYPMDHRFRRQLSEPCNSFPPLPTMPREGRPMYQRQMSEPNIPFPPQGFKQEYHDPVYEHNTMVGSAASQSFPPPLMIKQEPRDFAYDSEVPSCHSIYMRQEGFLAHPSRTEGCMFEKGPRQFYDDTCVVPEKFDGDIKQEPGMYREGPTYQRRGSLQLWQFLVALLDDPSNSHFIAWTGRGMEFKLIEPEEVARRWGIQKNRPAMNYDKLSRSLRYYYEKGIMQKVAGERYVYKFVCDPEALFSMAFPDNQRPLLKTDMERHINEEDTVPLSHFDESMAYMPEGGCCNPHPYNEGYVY
# Chain of HSF1 (Q00613 whole entry): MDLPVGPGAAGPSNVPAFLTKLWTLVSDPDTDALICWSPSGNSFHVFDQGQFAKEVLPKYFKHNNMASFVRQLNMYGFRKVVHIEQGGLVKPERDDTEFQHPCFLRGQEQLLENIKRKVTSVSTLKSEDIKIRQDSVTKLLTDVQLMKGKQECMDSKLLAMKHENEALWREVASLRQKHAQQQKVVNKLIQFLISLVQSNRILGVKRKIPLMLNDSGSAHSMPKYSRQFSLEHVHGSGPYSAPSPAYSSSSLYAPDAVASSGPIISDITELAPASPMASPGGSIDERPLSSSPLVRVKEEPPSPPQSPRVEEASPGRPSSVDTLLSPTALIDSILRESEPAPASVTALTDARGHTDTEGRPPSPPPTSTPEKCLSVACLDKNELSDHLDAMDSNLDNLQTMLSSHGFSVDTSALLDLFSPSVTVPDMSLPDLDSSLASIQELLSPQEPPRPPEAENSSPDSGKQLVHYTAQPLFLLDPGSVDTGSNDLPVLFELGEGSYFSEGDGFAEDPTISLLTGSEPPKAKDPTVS
# Chain of SPIB (Q01892 whole entry): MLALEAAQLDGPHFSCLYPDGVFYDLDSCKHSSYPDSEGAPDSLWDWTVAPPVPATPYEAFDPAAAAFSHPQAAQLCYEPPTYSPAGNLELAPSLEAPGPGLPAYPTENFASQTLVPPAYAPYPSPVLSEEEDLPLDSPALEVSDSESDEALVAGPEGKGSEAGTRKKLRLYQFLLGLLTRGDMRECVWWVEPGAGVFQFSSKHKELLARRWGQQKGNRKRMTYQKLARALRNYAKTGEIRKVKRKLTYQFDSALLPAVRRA
# Chain of ETV5 (P41161 whole entry): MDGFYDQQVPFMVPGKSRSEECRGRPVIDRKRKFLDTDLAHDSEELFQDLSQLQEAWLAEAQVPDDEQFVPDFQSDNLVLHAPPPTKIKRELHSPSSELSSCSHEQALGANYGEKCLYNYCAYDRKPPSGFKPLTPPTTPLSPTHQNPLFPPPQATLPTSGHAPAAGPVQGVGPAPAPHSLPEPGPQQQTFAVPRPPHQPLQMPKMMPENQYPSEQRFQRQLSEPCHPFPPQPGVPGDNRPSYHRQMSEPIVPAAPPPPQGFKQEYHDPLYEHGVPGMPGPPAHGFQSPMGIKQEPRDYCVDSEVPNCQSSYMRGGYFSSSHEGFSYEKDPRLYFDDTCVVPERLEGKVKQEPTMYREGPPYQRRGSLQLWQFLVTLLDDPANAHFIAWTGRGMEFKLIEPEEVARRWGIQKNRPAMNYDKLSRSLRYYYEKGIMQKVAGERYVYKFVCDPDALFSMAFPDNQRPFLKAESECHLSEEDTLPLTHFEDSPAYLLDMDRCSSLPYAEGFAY
# Chain of ELF1 (P32519 whole entry): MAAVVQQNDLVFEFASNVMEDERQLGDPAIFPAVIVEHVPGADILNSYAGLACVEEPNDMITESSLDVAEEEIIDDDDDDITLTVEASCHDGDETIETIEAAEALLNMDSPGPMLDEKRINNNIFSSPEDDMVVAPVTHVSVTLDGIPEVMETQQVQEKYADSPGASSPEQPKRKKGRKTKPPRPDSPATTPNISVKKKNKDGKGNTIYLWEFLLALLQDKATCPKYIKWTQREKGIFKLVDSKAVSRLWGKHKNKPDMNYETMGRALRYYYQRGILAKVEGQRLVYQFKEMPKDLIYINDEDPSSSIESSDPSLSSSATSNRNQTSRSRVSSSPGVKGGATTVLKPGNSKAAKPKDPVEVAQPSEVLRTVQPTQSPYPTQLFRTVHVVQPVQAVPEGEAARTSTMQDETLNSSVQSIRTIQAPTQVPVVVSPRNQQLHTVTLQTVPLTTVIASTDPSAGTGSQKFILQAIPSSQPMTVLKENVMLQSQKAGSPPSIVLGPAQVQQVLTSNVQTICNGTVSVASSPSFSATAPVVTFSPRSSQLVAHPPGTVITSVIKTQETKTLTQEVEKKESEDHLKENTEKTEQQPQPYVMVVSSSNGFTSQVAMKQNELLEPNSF
# Chain of CRX (O43186 whole entry): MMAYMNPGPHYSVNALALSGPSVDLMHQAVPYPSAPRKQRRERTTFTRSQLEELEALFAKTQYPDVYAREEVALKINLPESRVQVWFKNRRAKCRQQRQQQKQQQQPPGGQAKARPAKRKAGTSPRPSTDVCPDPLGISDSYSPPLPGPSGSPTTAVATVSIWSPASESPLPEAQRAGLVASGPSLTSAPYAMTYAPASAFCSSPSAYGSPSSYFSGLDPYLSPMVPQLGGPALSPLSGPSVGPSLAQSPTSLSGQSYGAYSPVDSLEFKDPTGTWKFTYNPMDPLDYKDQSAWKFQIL
sequence,measurement,setting,value
TGCCTC,binding signal,[1],"1.39 fold enrichment (6-mer frequency, TF over GST control)"
same,binding signal,[2],"1.31 fold enrichment (6-mer frequency, TF over GST control)"
same,binding signal,[3],"1.36 fold enrichment (6-mer frequency, TF over GST control)"
same,binding signal,[4],"1.35 fold enrichment (6-mer frequency, TF over GST control)"
same,binding signal,[5],"1.31 fold enrichment (6-mer frequency, TF over GST control)"
same,binding signal,[6],"1.26 fold enrichment (6-mer frequency, TF over GST control)"
same,binding signal,[7],"1.39 fold enrichment (6-mer frequency, TF over GST control)"
same,binding signal,[8],"1.4 fold enrichment (6-mer frequency, TF over GST control)"
same,binding signal,[9],"1.27 fold enrichment (6-mer frequency, TF over GST control)"
same,binding signal,[10],"1.32 fold enrichment (6-mer frequency, TF over GST control)"
same,binding signal,[11],"1.37 fold enrichment (6-mer frequency, TF over GST control)"
same,binding signal,[12],"1.14 fold enrichment (6-mer frequency, TF over GST control)"
same,binding signal,[13],"1.4 fold enrichment (6-mer frequency, TF over GST control)"
same,binding signal,[14],"1.34 fold enrichment (6-mer frequency, TF over GST control)"
same,binding signal,[15],"1.28 fold enrichment (6-mer frequency, TF over GST control)"
same,binding signal,[16],"1.3 fold enrichment (6-mer frequency, TF over GST control)"
same,binding signal,[17],"1.52 fold enrichment (6-mer frequency, TF over GST control)"
same,binding signal,[18],"1.06 fold enrichment (6-mer frequency, TF over GST control)"
same,binding signal,[19],"1.24 fold enrichment (6-mer frequency, TF over GST control)"
